The source of these data is PubChem BioAssay (NCI).

About 83,000 compounds went through this panel and 20% of them were active in at least one assay; those are over-represented in the sample as a whole.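 Method: cells in 96-well plates; compound added at one concentration; 48 h incubation; percent growth measured; values under 10 scored active.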 Unmarked numbers belong to inactive results. Active and inactive are the calls of the source.

In this test the test system is HL-60(TB) leukemia. The test can be described thus: NCI-60 one-dose screen, 48 h (100 = growth as untreated, 0 = no growth, -100 = all killed). The following applies: 10 µM unless noted.
In the case of `COc1ccc(-c2ccc(-c3ccc(C(=N)N)s3)s2)cc1Cl`, the growth was -41.8% (active). Regarding `CCCc1cc2c(cc1CN(Cc1cc3c(cc1CCC)OCO3)C(=N)OCC)OCO2`, the growth was 105%. The value for `COc1ccc(/C=N/Nc2cc(=O)[nH]c3ccc(C)cc23)cc1` was 94.2%; that for `COc1ccccc1/C=C/C(=O)Nc1ccc(F)cc1` was 86.3%.

Consider `Cc1ccc(C(=O)Nc2cccc(C#Cc3cccc4[nH]nc(N)c34)c2)cc1C(F)(F)F`, for which the growth was 19.2%. Next, `O=S(=O)(O)c1cnccn1`: 95.3%. For the molecule `O=C([O][Sn]([O]C(=O)c1ccccn1)([c]1ccccc1)[c]1ccccc1)c1ccccn1`, the growth was 68.5%. Next, `CN1CCN(c2nc(NCCCNc3ccnc4cc(Cl)ccc34)c3ccccc3n2)CC1`: 15%; `CC(=O)Nc1nc(C)c(C(=O)N/N=C/N2CCOCC2)s1`: 188%. Next, `COc1ccc(Cc2cc(-c3ccccc3C)n[nH]c2=O)cc1`: 92.4%; `CN(C)CCOC(=O)Nc1ccc(Cc2ccc(NC(=O)OCCN(C)C)cc2)cc1`: 52.8% [100 µM]; `COc1ccc(/C=C2\CS(=O)(=O)C/C(=C\c3ccc(OC)cc3)C2=O)cc1`: -29.8% (active). Next, `Nc1nc(N)c2c(ccc3c2ccn3Cc2cccc([N+](=O)[O-])c2)n1`: 8.38% (active). Turning to `O=C(N/N=C/c1ccc(OC(F)F)c(OC2CCCC2)c1)c1cnn2c1NC(c1ccccc1)C2` (centres undefined), the growth is 100%. Next, `O=C(O)c1ccccc1Oc1cc(-c2ccco2)nc(OCCBr)n1`: 100%.

In the case of `COc1cc(OC)cc(-c2ccc(-c3ccc(C(=N)N)o3)o2)c1`, the growth was 4.66% (active). Next, `Cc1ccnc2nc(C(=O)OCC(=O)Nc3ccc(-c4ccccc4)cc3)nn12`: 72.8%; `O=[N+]([O-])c1ccc(N=Nc2c(NNc3ccc([N+](=O)[O-])cn3)cc(S(=O)(=O)O)c3ccccc23)nc1`: 94.9%; `COCCCN1CC(O)=C(c2nc(-c3ccc(C)cc3)cs2)C1=N`: 84.9%.

Regarding `O=c1oc2ccc(-c3ccc(F)cc3F)cc2c(=O)n1-c1cccc(C(F)(F)F)c1`, the growth was -33.3% (active). The value for `CCN(CC)Cc1cc(Nc2ccnc3cc(Cl)ccc23)ccc1OC` was 86%. The value for `O=C(N=c1n(-c2ccccc2)nc2n1CCN2C1=NCCN1)c1ccc(Cl)cc1` was 95.8%. For the molecule `COc1cccc(NC(=O)c2sc3nc(C)c(C(=O)c4ccccc4)cc3c2N)c1`, the growth was 93.5%. Next, `COc1ccc(-c2cnnn2-c2cc(OC)c3c(c2)OCO3)cc1`: -32% (active); `Cc1nc2c(c(=O)[nH]1)OCN(Cc1ccccc1)C2`: 96.5%; `C=C1C(=O)O[C@H]2[C@H]1CC/C(Cn1cc(Cc3c[nH]c4ccccc34)nn1)=C\CC[C@@]1(C)O[C@@H]21`: -49.1% (active). Regarding `O=S(=O)(NCCCNc1nccc(-c2c(-c3cccc(F)c3)nc3sccn23)n1)c1cccc2ccccc12`, the growth was 53.9%.

On to `CN1CC(c2ccc(Br)cc2)C(C(=O)c2ccc(Br)cc2)C12C(=O)Nc1ccccc12` (centres undefined), for which the growth was 98.4%.

With `CCCCCCCCCCCCCCCCNc1ccccc1`, the growth was 8.47% (active).

For the molecule `CCc1ccc(CCN2C(=O)c3ccccc3C2=O)nc1`, the growth was 120%. In the case of `COc1ccc(-c2cc(-c3ccc(Cl)cc3)nc(SCCCCCCC(=O)NO)n2)cc1`, the growth is -18.2% (active).

`CC[C@H]1OC(=O)[C@H](C)[C@@H](O[C@H]2C[C@@](C)(OC)[C@@H](O)[C@H](C)O2)[C@H](C)[C@@H](O[C@@H]2O[C@H](C)C[C@H](N(C)C)[C@H]2O)[C@](C)(OC)C/C(C)=C2/O[C@@]1(C)C=C2C`: the growth was 41.4%.

For the molecule `NC(=S)N/N=C/c1ccc(OC(=O)COc2ccc(Cl)cc2)cn1`, the growth is 19.3%.

With `CCOC(=O)c1noc2c1CCc1cn(Cc3cc(OC)cc(OC)c3)cc1-2`, the growth is 77.1%.

With `O=C(N/N=C/C=C/c1ccc([N+](=O)[O-])o1)c1cc2ccccc2cc1O`, the growth is 3.51% (active). The value for `CN(C)c1ccc2nc3ccc(=[N+](C)C)cc-3oc2c1` was -21% (active). The value for `NC(N)=Nc1nc2ccccc2n2c1nc1ccccc12` was 37.7%.

For the molecule `O=C1OCCCCCCCCCC#Cc2ccccc21`, the growth is 88.7%. For `O=C1/C=C/[C@@H](O)[C@@H]2C[C@@H](O)C[C@H]2/C=C/CCC[C@H](C(F)(F)F)O1`, the growth was -32.7% (active).
